# HIV RNase H inh-1 = inhibitors of HIV-1 reverse transcriptase RNase H. inhibition, % at 10 µM. P04585. RT-RNase H RNA/DNA duplex cleavage, fluorescence. 65,000 compounds, 1.9% hits; in the data active means inhibition above about 50%
# HIV RNase H inh-2 = confirmation of HIV-1 reverse transcriptase RNase H inhibitors; shares compounds with HIV RNase H inh-1; 1,000 compounds, 39% hits; AID 651; inhibition, % at 10 µM; Recombinant RT RNase H, fluorescent RNA/DNA duplex cleavage; in the data active means inhibition above about 48%; inconclusive means no clear call, values can overlap the other calls
# Hits are given with their value; 0 = inactive; ? = inconclusive. The sample as a whole holds a higher share of hits than the screen did.
SMILES,HIV RNase H inh-1,others
CCOC(=O)c1cc2c(ccn2C)n1CC(=O)N1CCC(Cc2ccccc2)CC1,0,
COc1ccc2nc(C)c(C(=O)OCCN(C)C)cc2c1,0,
CC(=O)NC(CCS(C)(=O)=O)C(=O)Nc1ccc(Oc2ccccc2)cc1 (stereo not given),0,
Cc1cccc(S(=O)(=O)c2c(N)n(Cc3ccco3)c3nc4ccccc4nc23)c1,0,
c1ccc(-n2nnc3c(N4CCOCC4)ncnc32)cc1,67.2,HIV RNase H inh-2=0
C=CCNc1nc(C2(C)CC3(CC(C)(C)OC3=O)C(=O)O2)cs1 (stereo not given),57,HIV RNase H inh-2=0
COc1ccc(S(=O)(=O)Nc2ccc(O)c3ccccc23)cc1,92,HIV RNase H inh-2=57
CN(C(=O)c1ccc(NC(=O)c2cnccn2)cc1)C1CCCCC1,0,
CCOC(=O)c1cc2sc(C)cc2n1CC(=O)Nc1cccc(C)c1C,0,
CCOc1ccc(N(CC(=O)Nc2ccc3c(c2)OCCO3)S(=O)(=O)c2c(C)noc2C)cc1,56,HIV RNase H inh-2=0
O=C(NCc1ccco1)c1cccnc1-c1nc2ccccc2s1,85,HIV RNase H inh-2=63
CCCCN1C(=O)/C(=C2\SC(N3CCCCC3)=NC2=O)c2ccccc21,86,HIV RNase H inh-2=0
Cc1ccc(/C=N/c2sc3c(c2C#N)CCCCC3)o1,0,
O=C(Nc1ccccn1)C1CCN(S(=O)(=O)c2cccs2)CC1,0,
Cc1ccccc1-c1c(C)oc2cc(O)ccc2c1=O,0,
CC(=O)c1cccc(S(=O)(=O)N(CCCO)Cc2cc3ccc(C)cc3[nH]c2=O)c1,0,
CC1(C)Cc2[nH]c(=S)c(C#N)cc2CO1,70,HIV RNase H inh-2=65
COCc1cc(=O)[nH]c(Nc2nc3ccccc3o2)n1,0,
Cc1ccc(S(=O)(=O)CCc2nc3ccccc3n2CCC#N)cc1,0,
COc1cc(OC)cc(C(=O)N2CCC(n3c(C)nc4cc(F)ccc43)CC2)c1,0,
O=C(Nc1ccc(N2CCOCC2)cc1)c1ccc2nc(-c3ccco3)c(-c3ccco3)nc2c1,91.5,HIV RNase H inh-2=63.4
O=C(O)c1cc(S(=O)(=O)NCC2CCCO2)ccc1Cl (stereo not given),0,
CCCSc1nc2c(cnn2-c2ccc(Cl)cc2)c(=O)[nH]1,56,HIV RNase H inh-2=67
CCn1c(-c2c[nH]c3ccccc23)n[nH]c1=S,0,
COCCN1C(=O)c2oc3cc(C)c(C)cc3c(=O)c2C1c1cccc(O)c1 (stereo not given),0,
SMILES,HIV RNase H inh-1,others
COc1ccc(-c2nn3c(C4CCCCC4)nnc3s2)cc1OC,0,
CC1CCCC(NC(=O)c2ccc3c(=O)n(CC4CCCO4)c(=O)[nH]c3c2)C1C (stereo not given),0,
CC1=C(c2ccc(Cl)cc2)[N+](=O)C(C)(C)N1[O-],0,
Cc1cccc(OCCC(=O)Nc2c(C)n(C)n(-c3ccccc3)c2=O)c1,0,
CCOC(=O)C1CCCN(C(=O)Cn2cnc3c2c(=O)n(C)c(=O)n3C)C1 (stereo not given),0,
COc1ccc(C(CNC(=O)C2CC(=O)N(Cc3ccc(C)cc3)C2)N(C)C)cc1 (stereo not given),0,
c1ccc(OCCCc2nc(-c3ccccn3)no2)cc1,0,
COc1ccc(C2=CC(c3ccc(Cl)cc3)n3cnnc3N2)cc1OC (stereo not given),0,
Cc1cc(O)ccc1Nc1nc(-c2sc(N)nc2C)cs1,73,HIV RNase H inh-2=0
Nc1c(S(=O)(=O)c2ccccc2)c2nc3ccccc3nc2n1/N=C/c1ccco1,0,
CCN(Cc1ccccc1)S(=O)(=O)c1ccc(C(=O)Nc2nnc(-c3ccccc3OC)o2)cc1,78,HIV RNase H inh-2=62
Cc1ccc(C)c(N=C2NC(=O)CS2)c1,0,
O=C(NCc1ccco1)c1cccc2ccccc12,0,
Cn1c(=O)c2c3c(sc2n2c(SCC(N)=O)nnc12)CC(C(C)(C)C)CC3 (stereo not given),0,
O=S1(=O)CC(N2CCCCC2)C(N2CCCCC2)C1 (stereo not given),0,
COc1ccc(CNC(=O)C(C)OC(=O)c2cccn2C)cc1 (stereo not given),0,
O=C1NCCN1Cc1cccc(Cl)c1,0,
O=C(NS(=O)(=O)c1ccccc1)c1ccccc1F,0,
CSc1nc(-c2ccccc2O)nc(-c2ccccc2O)n1,0,
Cc1ccc(S(=O)(=O)NC(=O)c2cc(C)n(CCCn3ccnc3)c2C)cc1,0,
CCCCNC(=O)CC1Nc2ccccc2NC1=O (stereo not given),0,
COc1cccc2cc(-c3nnc(SCC(=O)NCc4ccccc4)n3C)oc12,0,
Cc1ccc(S(=O)(=O)CCc2nnc(NC(=O)C3CCCO3)s2)cc1 (stereo not given),0,
CCOC(=O)c1c(N)sc(C(=O)N(C)C)c1C,0,
COc1ccc(-n2c(N)c(Br)c(=O)[nH]c2=O)cc1,0,
SMILES,HIV RNase H inh-1,others
O=C(CN1CCCC1)Nc1ccc(-c2nc3cc(NC(=O)CN4CCCC4)ccc3o2)cc1,0,
Cc1ccc(-c2nc3s/c(=C\c4ccco4)c(=O)n3n2)cc1,0,
CC(C)C(c1nnnn1Cc1ccccc1)N(CCCO)Cc1cc2cc3c(cc2[nH]c1=O)OCO3 (stereo not given),89,HIV RNase H inh-2=0
O=C1NC(c2ccco2)Nc2sc3c(c21)CCN(Cc1ccccc1)C3 (stereo not given),0,
CCCCSc1nc2c(cnn2-c2ccc(F)cc2)c(=O)[nH]1,0,
COc1cccc(C2(O)CCN(C(=O)C3CCC3)CC2)c1,0,
CCCCOC(=O)Cn1c(=O)c2c(nc(Br)n2Cc2ccccc2)n(C)c1=O,0,
CCc1nnc(NC(=O)NCN2C(=O)C3C4C=CC(C4)C3C2=O)s1 (stereo not given),0,
Clc1ccc(NC2=NCCCCC2)cc1,0,
Cc1ccnc(N2CCC(C(=O)Nc3cccc(C(F)(F)F)c3)CC2)n1,0,
COc1ccc(OC)c(CN2CCN(c3ccccc3OC)CC2)c1,0,
Cc1c(=O)n(OCc2ccccc2F)c2ccccc2[n+]1[O-],0,
Cc1cc(C)c2oc(-c3ccc(Cl)c(NC(=O)c4ccc(C#N)cc4F)c3)nc2c1,90.5,HIV RNase H inh-2=73.0
CCOc1ccccc1N1C(=O)CC(Sc2ncccc2C(=O)O)C1=O (stereo not given),0,
O=C(NCCCN1CCN(c2ccccc2F)CC1)Nc1ccc(F)cc1,0,
N#CC1=C(N)SC2(CCCCC2)SC1c1ccccc1 (stereo not given),59,HIV RNase H inh-2=0
COc1ccc(Cl)cc1N1C(=O)C2CCCN2C1c1sccc1C (stereo not given),0,
Cc1cccc(N2CCN(C(=O)Cn3nc(Cc4ccncc4)c4ccccc4c3=O)CC2)c1C,0,
N=C1C(c2nc3ccccc3c(=O)[nH]2)=C(O)CN1CCc1ccccc1,75,HIV RNase H inh-2=0
O=C(O)c1ccc2c(c1)NC(=O)C(N1CCCC1)S2 (stereo not given),92,HIV RNase H inh-2=63
COc1ccccc1Nc1nc(C2(C)CCC(=O)O2)cs1 (stereo not given),0,
Cc1oc2c(CN3CCCC3)c(O)ccc2c(=O)c1-c1ccc(Br)cc1,0,
CCCc1cc(C(=O)N2CCN(c3ccccc3C)CC2)cs1,0,

# Screening data deposited in PubChem by University of Pittsburgh Molecular Library Screening Center.
